According to PubChem BioAssay (NCI):
This is part of a sample that, as a whole, favours compounds with a hit. Of some 83,000 tested, about 20% had one in any assay.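 Single-concentration screen, 48 h exposure, 96-well plates. Endpoint: percent growth. Below 10 = active.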 A number with no mark means an inactive call. Activity calls are given as the source filed them.

Assays:
Experiment in all cases: NCI-60 one-dose screen, 48 h (100 = growth as untreated, 0 = no growth, -100 = all killed)
Conditions in all cases: 10 µM unless noted
NCI-H23 lung = tested on: NCI-H23 lung
NCI-H226 lung = tested on: NCI-H226 lung
NCI-H322M lung = tested on: NCI-H322M lung
HOP-62 NSCLC = tested on: HOP-62 NSCLC
NCI-H460 lung = tested on: NCI-H460 lung
HOP-92 NSCLC = tested on: HOP-92 NSCLC
NCI-H522 lung = tested on: NCI-H522 lung
A549/ATCC NSCLC = tested on: A549/ATCC NSCLC
786-0 renal = tested on: 786-0 renal
COLO 205 colon = tested on: COLO 205 colon
DU-145 prostate = tested on: DU-145 prostate
K-562 leukemia = tested on: K-562 leukemia
MALME-3M melanoma = tested on: MALME-3M melanoma
MDA-MB-231 breast = tested on: MDA-MB-231 breast
RXF 393 renal = tested on: RXF 393 renal
SF-268 CNS = tested on: SF-268 CNS
SF-295 CNS = tested on: SF-295 CNS
SF-539 CNS = tested on: SF-539 CNS
UACC-257 melanoma = tested on: UACC-257 melanoma
M14 melanoma = tested on: M14 melanoma

| Structure (SMILES) | growth (NCI-H23 lung) | growth (NCI-H226 lung) | growth (NCI-H322M lung) | growth (HOP-62 NSCLC) | growth (NCI-H460 lung) | growth (HOP-92 NSCLC) | growth (NCI-H522 lung) | growth (A549/ATCC NSCLC) | growth (786-0 renal) | growth (COLO 205 colon) | growth (DU-145 prostate) | growth (K-562 leukemia) | growth (MALME-3M melanoma) | growth (MDA-MB-231 breast) | growth (RXF 393 renal) | growth (SF-268 CNS) | growth (SF-295 CNS) | growth (SF-539 CNS) | growth (UACC-257 melanoma) | growth (M14 melanoma) |
| --- | --- | --- | --- | --- | --- | --- | --- | --- | --- | --- | --- | --- | --- | --- | --- | --- | --- | --- | --- | --- |
| COC(=O)C(C)NC1=C(Cl)C(=O)C(NC(C)C(=O)OC)=C(Cl)C1=O (stereo not given) | 101% | 100% | 101% | 98.7% | 95.9% | 101% | 78.2% | 98.9% | 105% | 99.5% | 101% | 109% | 72.2% | 94.6% | 101% | 102% | 99% | 107% | 86.4% | 103% |
| CN(C)c1ccc(/C=C(\C#N)c2nc3ccccc3n2C)cc1 | 58.9% | 77.8% | 46.5% | 89.7% | 13.8% | 86.4% | 3.96% (active) | 31% | 47.4% | 19.4% | 25.7% | 32% | 61.7% | 48.8% | 3.51% (active) | 52.6% | 13.1% | 11.6% | 43.9% | 34.4% |
| c1ccc(-c2[nH]c3ccccc3c2-c2ccccc2)cc1 | 82% | 91.4% | 82.2% | 90% | 82.5% | 8.71% (active) | 91.8% | 84.5% | 83.9% | 107% | 99.7% | 83.4% | 93.9% | 84.7% | 149% | 106% | 87.9% | 84.6% | 101% | 89.5% |
| Cc1ccc(C2CC(c3cccs3)=NN2c2ccc(S(N)(=O)=O)cc2)s1 (stereo not given) | 107% | 89.8% | 98% | 95.6% | 88.8% | 75.2% | 63.2% | 71.2% | 98.5% | -75.1% (active) | 99.2% | 77.9% | 79.4% | 91.6% | 93.1% | 96.5% | 98.3% | 104% | 36.3% | 81.9% |
| COc1ccc(C(=O)/C=C/c2cn(-c3ccccc3)nc2-c2cccc(Nc3ccnc4cc(Cl)ccc34)c2)cc1 | 101% | 95.4% | 101% | 103% | 96.6% | 64.9% | 96.7% | 95.3% | 99.5% | 102% | 86.5% | 85.9% | 57.4% | 70.8% | 95.2% | 89.3% | 106% | 103% | 90.1% | 110% |
| COc1c(B(O)O)cccc1-c1nc2ccc3[nH]ncc3c2c2c1CCCC2 | 15.5% | -10.6% (active) | 16% | 7.22% (active) | 8.49% (active) | 32.8% | 15.1% | 8.01% (active) | 25.9% | 4.2% (active) | 11.1% | 38.5% | 82.6% | 25.2% | -15.8% (active) | 23.2% | 34.8% | 0.769% (active) | 34% | 58.1% |
| CCCCN(CCCC)CCCN=c1nc2c(c(N)n1-c1ccccc1)c(=S)n(-c1ccccc1)c(=S)n2-c1ccccc1 | -56.3% (active) | -82.5% (active) | -57.8% (active) | -99.6% (active) | -95.7% (active) | -66.9% (active) | -54.8% (active) | -38.4% (active) | -100% (active) | -74.1% (active) | -100% (active) | -90.3% (active) | -91.5% (active) | -89.1% (active) | -67.7% (active) | -94% (active) | -100% (active) | -97.7% (active) | -73.1% (active) | -86.3% (active) |
| COC1=CC(c2ccc[nH]2)=N/C1=C\c1[nH]c(C)c(C(=O)CCCCCCCCC(=O)O[C@H]2CC[C@H]3C4CCc5cc(O)ccc5C4CC[C@]23C)c1C (stereo not given in full) | 40.3% | 24.9% | 51.5% | 50.7% | 14.9% | -14.6% (active) | 15% | 4.12% (active) | 19.9% | 18.5% | 32.2% | 13.1% | 40.5% | 3.86% (active) | 52.5% | 38.7% | 28.8% | 32.5% | 49.2% | -35.7% (active) |
| COc1ccc(/C(=C\c2cc(OC)c(OC)c(OC)c2)C(=O)N2CCCNCC2)cc1 | 104% | 100% | 103% | 106% | 110% | 102% | 100% | 105% | 111% | 110% | 115% | 108% | 113% | 94% | 98.4% | 106% | 101% | 108% | 102% | 105% |
| CN(C)CCOc1nc2c3cccnc3cc(-c3cccc(Cl)c3)c2c2ncccc12 | 31.2% | 40.5% | 44.9% | 44.4% | -49.8% (active) | 42.7% | 34.1% | 22% | 21.8% | -65.4% (active) | 14.3% | -21% (active) | -90.4% (active) | -11.5% (active) | -87.4% (active) | 27.4% | 27.9% | 36.3% | -57.5% (active) | -82.1% (active) |
| Fc1ccc2c(CN3CCO[C@H](COc4cccc(Cl)c4)C3)c[nH]c2c1 | 75.5% | 64.9% | 74.6% | 22% | 30.2% | 45.2% | 36.3% | 44.4% | 27.2% | 69.1% | 42.6% | 32.1% | 81.9% | 66.8% | 82.9% | 81.1% | 41.1% | 56.7% | 53.6% | 54.4% |
| Cc1cc(O)c(C2=NN(c3ccc(S(N)(=O)=O)cc3)C(c3ccc(Cl)cc3)C2)c(C)c1Cl (stereo not given) | 78.8% | 106% | 75.3% | 84.3% | 3.35% (active) | 21.3% | 57.7% | 33.2% | 43.3% | 30.8% | 49.3% | 21% | 103% | 59% | 48.1% | 61.7% | 20.4% | 79% | 74.1% | 39.1% |
| Clc1ccc2c(c1)-n1cccc1C(c1ccc3ccccc3c1)=NC2 | 74.4% | 146% | 122% | 101% | 96.7% | 89.6% | 41.3% | 121% | 88.7% | 102% | 115% | 49.4% | 97.8% | 120% | 96.1% | 109% | 80.6% | 103% | 100% | 87.8% |
| COc1ccc(C2=Nn3c(nnc3-c3ccc(Cl)cc3N)SC2)cc1 | 105% | 102% | 109% | 103% | 104% | 94.1% | 85.6% | 103% | 107% | 108% | 117% | 102% | 104% | 85.7% | 104% | 106% | 94.3% | 102% | 95% | 107% |
